FMDV antiviral – foot and mouth disease virus antiviral activity; FMDV antiviral cell-based qHTS; Potency, µM (highest dose often 57.9 µM), hits mostly inhibitors; 1.2% of 410,000 active; calls by dose curve; tested in HEK293T cells; note: read-out not given here; nearly all actives have a fitted effect of over 45% in size
Marburg entry inh – Marburg virus entry inhibition. Marburg virus pseudotyped entry inhibition, cell reporter. Potency, µM (titrated, usually from 37.8 µM), most hits filed as inhibitors. 1.8% of 300,000 active. AID 540276; calls by dose curve; tested in HEK293 cells
LASV entry inh – blocks Lassa virus binding to or entry into cells; Lassa virus pseudotype entry inhibition, cell reporter; Potency, µM (doses to about 37.9 µM), most hits filed as inhibitors; 1.2% of 300,000 active; AID 540256; calls by dose curve; tested in HEK293 cells; note: nearly all actives have a fitted effect of over 50% in size
VACV Venus inh – inhibitors of vaccinia virus (Venus reporter); Vaccinia virus Venus reporter expression, fluorescence; Potency, µM (doses to about 36.5 µM), usual class: inhibitors; 0.46% of 330,000 active; calls by dose curve; tested in A549 cells; note: nearly all actives have a fitted effect of over 30% in size
VACV mCherry inh – vaccinia inhibition (mCherry reporter); Vaccinia virus mCherry reporter infection, fluorescence; Potency, µM (top dose mostly 36.5 µM), usual class: inhibitors; 0.63% of 310,000 active; calls by dose curve; tested in A549 cells; note: nearly all actives have a fitted effect of over 35% in size
Numbers stand for hits; n = inactive; u = inconclusive; x = not tested or not shown; [ ] = remark or other dose. A selection: hits, their analogues and other compounds. The true share with any hit is near 3.2%.

SMILES	FMDV antiviral	Marburg entry inh	LASV entry inh	VACV Venus inh	VACV mCherry inh
COc1ccc(C)cc1NC(=O)CN(C)S(=O)(=O)c1ccc2c(c1)CC(C)N2C(C)=O (stereo not given)	n	x	x	x	x
CCC(C)NCCC(=O)Nc1ccc(Cl)c(S(=O)(=O)Nc2ccc(Cl)cc2)c1 (stereo not given)	n	11µM	n	n	n
CC(O)CNCCNCc1c(OCc2ccccc2)ccc2ccccc12 (stereo not given)	x	u	9.2µM	n	n
OC(CN1C2=NCCCN2c2ccccc21)c1ccc2c(c1)OCO2 (stereo not given)	n	n	n	n	x
S=C(NCCc1ccccc1)NC1CC2CCC(C1)N2Cc1ccccc1 (stereo not given)	n	u	u	n	n
CN(CC(=O)Nc1ccc(Cl)cc1)C(=O)c1cccc(S(=O)(=O)N2CCN(Cc3ccccc3)CC2)c1	22.4µM	u	n	n	n
CCOc1cc(CN2CCN(c3cccc(C(F)(F)F)c3)CC2)ccc1OC	x	u	n	n	n
CC(NC(=O)NC(N)=O)(C(F)(F)F)C(F)(F)F	x	n	n	n	n
Cc1cc(N2C(=O)C(=O)/C(=C(\O)c3ccc(F)cc3)[C@@H]2c2ccc(F)cc2)no1	x	n	x	x	x
COc1cc(=O)n2c(c1C(=O)NC(C)c1ccco1)CCN(Cc1ccnc3ccccc13)CC2 (stereo not given)	n	x	x	n	n
COc1ccc(S(=O)(=O)N(C)C[C@@H]2OCCCC[C@H](C)Oc3ccc(NC(=O)Nc4ccc(C(F)(F)F)cc4)cc3C(=O)N([C@H](C)CO)C[C@H]2C)cc1	n	x	x	n	n
O=C(Nc1ccc(N2CCCC2)c(Cl)c1)c1ccco1	x	u	12µM	n	n
Cc1cc(C=C2C(=O)c3ccccc3C2=O)c(C)n1-c1ccccc1	1.12µM	6.51µM	u	x	x
CC(=O)Nc1ccc(S(=O)(=O)NCCC(=O)N2CCCCC2)cc1	n	n	n	n	n
Cc1ccc(Cl)cc1N1CCN(C(=O)CN(C2CCCCC2)S(C)(=O)=O)CC1	14.1µM	u	n	n	u
CCn1c(O)c(N=NC(=S)NCC2CCCO2)c2ccccc21 (stereo not given)	n	x	x	n	n
CC(C)Cn1c(N)c(C(=O)COC(=O)c2ccc(Br)cc2)c(=O)n(C)c1=O	31.6µM	x	x	x	x
Cn1cc(S(=O)(=O)N2CCCCCC2)cc1C(=O)N1CCN(c2ccccc2F)CC1	n	x	u	n	n
COc1cc(N(C)C)c(OC)cc1/C=C1\C=Cc2ccccc21	x	x	x	n	n
O=C(Nc1ccc(OCCO)cc1)c1csc([C@@H]2O[C@H](CO)[C@H](O)[C@H](O)[C@H]2O)n1	n	x	x	n	n
CCCn1c(N)c(C(=O)CSc2nc(C)cs2)c(=O)n(C)c1=O	n	10µM	n	u	n[1.46 µM]
CN1CCN(c2ccc(S(=O)(=O)N3CCCCC3)cc2NC(=O)/C=C/c2ccc(OC(F)F)cc2)CC1	n	u	u	13µM	u
CCOC(=O)C1=C(c2ccccc2)NC(SCC(=O)Nc2ccccc2C)=C(C#N)C1c1ccco1 (stereo not given)	n	23µM	u	x	x
CCOc1ccccc1/C=C(\C#N)C(=O)NC1CC1	n	x	x	x	x
CCC(C)CN1C(=O)NC(CCc2ccccc2)C(C(C)=O)=C1C (stereo not given)	x	n	x	x	x
SMILES	FMDV antiviral	Marburg entry inh	LASV entry inh	VACV Venus inh	VACV mCherry inh
COc1ccc(NC(=O)C[C@H]2C(=O)N(CCc3ccccc3)C[C@@H]2Cc2ccccc2)cc1	n	x	16µM	n	n
O=C(Nc1cccc(S(=O)(=O)C(F)F)c1)c1ccc(S(=O)(=O)N2CCOCC2)cc1	u	u	n	n	n
Cn1c2ccccc2c2cc(/C=N/NC(=O)c3cc(O)ccc3O)ccc21	20µM	n	u	u	n
Cc1ccc(-c2csc(=Nc3cccnc3)n2CCCn2ccnc2)cc1C	16µM	u	u	u	n
Cc1ccccc1OCCn1cc(/C(N)=N/O)c2ccccc21	28µM	u	n	u	u
COc1ccc(C2NCc3ccc4c(c3-n3cccc32)OCO4)cc1O (stereo not given)	n	0.63µM	u	u	x
O=c1c2ccccc2oc2ccc(-c3ccoc3)cc12	x	x	x	n	n
O=c1ncccn1[C@@H]1O[C@H](CO)C(O)[C@@H]1O (stereo not given in full)	n	x	x	x	x
O=c1[nH]c2ccccc2n1C1CCN(C(CCc2ccccc2)c2nnnn2C2CCCCC2)CC1 (stereo not given)	28µM	x	x	u	u
Cc1c(N/N=C(\C#N)C(=O)c2ccccc2)c(=O)n(-c2ccccc2)n1C	n	11.2µM	u	n	12.6µM
O=C(O)c1cccc(NC(=O)c2ccc(COc3ccc(Cl)cc3)cc2)c1	n	x	x	x	x
COc1cccc(-c2ccnc(-n3ncc(C(=O)NCC4(N5CCCCC5)CCCC4)c3C)n2)c1	n	x	x	n	n
O=C(N/N=C/c1ccco1)c1cccc(N2CCCC2=O)c1	n	n	n	n	n
CC(C)[n+]1ccn(C2=C([O-])c3ccccc3C(=O)/C2=N\S(=O)(=O)c2ccccc2)c1	u	u	n	u	u
Clc1ccccc1CN1CCc2nc(N3CCN(c4ncccn4)CC3)ncc2C1	32µM	x	n	n	n
CCOC(=O)c1ccc(NC(=O)c2nc[nH]c2C(=O)N[C@@H](Cc2ccccc2)C(=O)OC(C)(C)C)cc1	u	n	x	u	13µM
O=C(c1cc([N+](=O)[O-])ccc1N1CCCCC1)N1CCc2ccccc21	n	4.5µM	u	n	n
Cc1ccccc1-c1ccc2ncnc(-n3ccnc3)c2c1	40µM	x	x	x	x
Cc1ccc(C)c(NC(=O)CSc2nnc(CCCCCNC(=O)OC(C)(C)C)o2)c1	16µM	n	n	x	x
Cc1cc(OCCCCNC(C)C)cc(C(C)C)c1	n	14.6µM	u	n	u
COc1ccc(S(=O)(=O)NN(C)C)cc1N(C)S(=O)(=O)c1ccc(Cl)cc1	n	n	n	n	n
COc1cc2c(NC3CCN(C)CC3)nc(N3CCCN(C)CC3)nc2cc1OCCCN1CCCCC1	x	x	x	3.55µM	3.98µM
CCCC[C@H]1CN2[C@H](c3ccc(Br)cc3)[C@H](C)CC[C@H]2C(=O)O1	x	n	x	x	x
O=c1[nH]c(=O)n(C2CC(O)C(CO)O2)cc1F (stereo not given)	n	x	x	u	u
COc1ccc(C(=O)CN2C(=O)c3ccccc3S2(=O)=O)cc1	5.6µM	u	u	n	n
SMILES	FMDV antiviral	Marburg entry inh	LASV entry inh	VACV Venus inh	VACV mCherry inh
OC(c1ccc(F)c(F)c1)c1ncc(-c2cccc(F)c2)[nH]1 (stereo not given)	n	x	x	n	n
CCOc1ccc2nc(SCC(=O)NC3CCCCC3)[nH]c2c1	n	10µM	n	n	n
CCn1cc(CN2CCCC(C(=O)Nc3cccc(-c4cc5ccccc5[nH]4)c3)C2)c(C)n1 (stereo not given)	n	u	u	n	n
COc1ccc(-c2nc(-c3ccncc3)no2)cc1	n	x	x	x	x
CCCCCCCC(=O)N/N=C/c1ccc([N+](=O)[O-])o1	n	x	x	x	x
CN(C)c1ccc(-c2ccc3ncnc(-n4ccnc4)c3c2)cc1	n	x	x	x	x
Cc1noc(/C=C/c2cccnc2)c1[N+](=O)[O-]	14µM	x	x	x	x
Cc1nc(C)c(C(=O)NN=Cc2ccc(N(CCCl)CCCl)cc2)s1	n	u	7.1µM	n	n
O=C(CCl)N(O)c1ccc(C=Cc2ccccc2)cc1	n	u	8.9µM	n	n
CCCCOc1ccc(/C=N/NC(=O)C2CCCNC2=O)cc1 (stereo not given)	n	n	n	n	n
